Data on 23 sequences can be found in PMC7819943, “Rice protein-binding microarrays: a tool to detect cis-acting elements near promoter regions in rice”.

Over roughly 68,000 sequences, “fluorescence intensity (a.u.)” has its median near 9,100; the highest 2% begin near 16,000. For the sample, the highest values were picked, then their nearest neighbours and some sequences at random.

Sequence of OsWRKY34 (Q0JBA9 entry or part of it): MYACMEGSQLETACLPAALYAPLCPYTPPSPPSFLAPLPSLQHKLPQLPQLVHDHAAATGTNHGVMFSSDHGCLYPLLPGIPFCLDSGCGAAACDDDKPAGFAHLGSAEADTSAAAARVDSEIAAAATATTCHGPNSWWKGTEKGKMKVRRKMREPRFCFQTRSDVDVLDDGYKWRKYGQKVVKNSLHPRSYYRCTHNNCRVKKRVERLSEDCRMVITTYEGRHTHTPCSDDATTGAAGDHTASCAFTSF

The target in the assay is OsWRKY34 (Oryza sativa, UniProt Q0JBA9 1-250). The assay can be described thus: protein-binding microarray (RPBM); PBS, 2% BSA, 51.3 ng/ul salmon testes DNA, 50 uM zinc acetate, 200 nM TF, 25 C, 1 h; high values mean tight binding. As to conditions: protein: recombinant; tags: N-terminal polyhistidine and DsRed monomer fusion (pET32a); label: CyDye5-dUTP incorporated in the synthesized complementary strand; 3' TTTTT single-stranded linker to array surface; dsDNA, one strand shown. An outline of the steps:
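Transcription factors were each fused at the N-terminus to a polyhistidine tag plus DsRed and expressed in E. coli BL21-CodonPlus before Ni–NTA purification. Binding to a double-stranded custom Agilent array was carried out with 200 nM protein at 25 °C for 1 h in PBS, 2% BSA, salmon testes DNA and 50 µM zinc acetate. The binding signal is per-feature fluorescence intensity, in arbitrary units, on an Axon 4000B scanner.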
For “CTTCCTTTTCTCTTCTTCTTCTTCTTCTTTTGCGTGGGGACGGAGTCACCTAGTGCAG”, the binding signal is 9650 fluorescence intensity (a.u.).
As to “CATGTAATTCTCTTCACTTTTGCTTGTTTGGGTTGTGAAACGGAGTCACCTAGTGCAG”, the binding signal was 10100 fluorescence intensity (a.u.).
“TGGGTCTCTTGGGGTCGGTGGGGCGGTCGTCGTCCGTGCCCGGAGTCACCTAGTGCAG”: the binding signal was 11400 fluorescence intensity (a.u.).
On to “GCTGCCCGCTCTAATCTGTTTTGTCTCCATCTGCTATGATCGGAGTCACCTAGTGCAG”, for which the binding signal was 8950 fluorescence intensity (a.u.).
As to “AAGACATGTGAATTTTGGTGGGATGTGGATGGGGAATTGACGGAGTCACCTAGTGCAG”, the binding signal is 9840 fluorescence intensity (a.u.).
In the case of “TGGCTTGGTCCGCTAGTTCCTAACATCATGACAGTATTTTCGGAGTCACCTAGTGCAG”, the binding signal was 8280 fluorescence intensity (a.u.).
On to “GACGGGCGGCGGTGGGGCTGACGCGGGCGACGGAGGGGCTCGGAGTCACCTAGTGCAG”, for which the binding signal is 11500 fluorescence intensity (a.u.).
Take “CTACTAGTACAGGCTATATCGCTTACTCCCTTTGTCCTAACGGAGTCACCTAGTGCAG”: the binding signal is 8420 fluorescence intensity (a.u.).
For “GGTTGGGTGTTTTTGCTTCTCTTGTAGTCTTTGTGTAGAACGGAGTCACCTAGTGCAG”, the binding signal is 21500 fluorescence intensity (a.u.).
“GTACTCCTGGTCCGCATCCACCGTCCATCCGCGTACCGCACGGAGTCACCTAGTGCAG”: the binding signal was 11000 fluorescence intensity (a.u.).
As for “GTTAACTTTTTAGCACATGTTTGACCGTTCGTCTTATTCACGGAGTCACCTAGTGCAG”, the figure is 12600 fluorescence intensity (a.u.).
Consider “ATAATATATAATCAAACAAAAAAATGGACTATAATCTCTCCGGAGTCACCTAGTGCAG”, for which the binding signal was 64400 fluorescence intensity (a.u.).
With “TAGGGAGGGTTGTGGGGAGGGGAGCTGTGGCCGCAATGTCCGGAGTCACCTAGTGCAG”, the binding signal is 19400 fluorescence intensity (a.u.).
As for “ATATATATATATATATATATATATATATATAATCTCTCCTCGGAGTCACCTAGTGCAG”, the figure is 9910 fluorescence intensity (a.u.).
As for “TCCCACCCGTTTTTATTTTTCTCGGTGGTTAACTTATCTTCGGAGTCACCTAGTGCAG”, the figure is 8170 fluorescence intensity (a.u.).
Take “GAACCTGTCTACATCGGCCGTGTCTCGTGCACTTGCTCTCCGGAGTCACCTAGTGCAG”: the binding signal is 10700 fluorescence intensity (a.u.).
As to “TATATATACACACACACACAAACACACACACACACACACACGGAGTCACCTAGTGCAG”, the binding signal was 8720 fluorescence intensity (a.u.).
In the case of “ATCCATCACATCACGAAACCACTTCATGTACTCTTAACATCGGAGTCACCTAGTGCAG”, the binding signal was 8080 fluorescence intensity (a.u.).
For “TTTACCTCTCTGCCGGCCTTTGCACGCTTGTAGCCCACCACGGAGTCACCTAGTGCAG”, the binding signal was 9670 fluorescence intensity (a.u.).
The value for “GTTGACTTTTTTTCACATGTTTGACCATTCATCTTATTCACGGAGTCACCTAGTGCAG” was 13400 fluorescence intensity (a.u.).
As to “CTTCGCTTTCGTCACGTTCTTGATTTGGGCGGGCGCGGAGCGGAGTCACCTAGTGCAG”, the binding signal was 8980 fluorescence intensity (a.u.).
As for “TGCTGACTTGGCGTTGACCTGTGAAATTCTCTCGCTTCACCGGAGTCACCTAGTGCAG”, the figure is 11500 fluorescence intensity (a.u.).
As to “GTCAGGTGGCGGCGGCGGCGGTGGTGGCGGTGGAGGTGGACGGAGTCACCTAGTGCAG”, the binding signal was 14400 fluorescence intensity (a.u.).
